Here are results for 36 targets from the supplement of paper PMC10849652.

About 7,900 targets were measured; listed, in parts, are those with a hit and a random draw of the rest. About 0.6% of all pairs of compound and target were hits. Values without a mark were called inactive.

Chain of UniProt P19784 (P19784 whole entry, looked up): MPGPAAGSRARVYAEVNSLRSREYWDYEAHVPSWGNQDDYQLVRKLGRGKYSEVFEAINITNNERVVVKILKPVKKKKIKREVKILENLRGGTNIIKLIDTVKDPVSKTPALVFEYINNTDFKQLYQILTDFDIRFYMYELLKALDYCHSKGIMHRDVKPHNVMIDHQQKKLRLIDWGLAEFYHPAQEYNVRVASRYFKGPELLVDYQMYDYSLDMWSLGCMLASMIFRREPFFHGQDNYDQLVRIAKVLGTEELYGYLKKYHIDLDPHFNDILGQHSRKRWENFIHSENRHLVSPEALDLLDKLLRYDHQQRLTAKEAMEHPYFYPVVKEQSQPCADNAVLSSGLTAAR
Chain of UniProt O95628 (O95628 whole entry, looked up): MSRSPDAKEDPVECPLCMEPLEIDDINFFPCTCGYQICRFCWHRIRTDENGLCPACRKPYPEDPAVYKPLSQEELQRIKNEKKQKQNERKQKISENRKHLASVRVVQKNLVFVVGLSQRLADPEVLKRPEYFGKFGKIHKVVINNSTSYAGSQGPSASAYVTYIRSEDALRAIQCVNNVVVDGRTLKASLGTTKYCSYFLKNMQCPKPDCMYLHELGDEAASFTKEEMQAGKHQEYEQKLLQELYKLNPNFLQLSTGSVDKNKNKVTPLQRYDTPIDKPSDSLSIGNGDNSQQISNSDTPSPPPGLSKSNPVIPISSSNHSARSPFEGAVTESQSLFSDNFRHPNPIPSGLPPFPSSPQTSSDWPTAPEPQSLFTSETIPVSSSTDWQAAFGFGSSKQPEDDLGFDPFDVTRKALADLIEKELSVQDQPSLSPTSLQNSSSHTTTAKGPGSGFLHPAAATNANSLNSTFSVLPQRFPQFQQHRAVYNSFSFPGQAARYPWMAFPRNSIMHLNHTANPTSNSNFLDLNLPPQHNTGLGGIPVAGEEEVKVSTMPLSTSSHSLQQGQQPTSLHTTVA
Chain of UniProt P45973 (P45973 whole entry, looked up): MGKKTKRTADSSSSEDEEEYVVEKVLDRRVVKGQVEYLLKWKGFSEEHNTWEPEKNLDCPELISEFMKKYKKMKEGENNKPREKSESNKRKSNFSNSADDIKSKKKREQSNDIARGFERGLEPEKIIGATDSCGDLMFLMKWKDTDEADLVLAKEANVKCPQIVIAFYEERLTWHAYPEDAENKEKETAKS
Chain of UniProt P60033 (P60033 whole entry, looked up): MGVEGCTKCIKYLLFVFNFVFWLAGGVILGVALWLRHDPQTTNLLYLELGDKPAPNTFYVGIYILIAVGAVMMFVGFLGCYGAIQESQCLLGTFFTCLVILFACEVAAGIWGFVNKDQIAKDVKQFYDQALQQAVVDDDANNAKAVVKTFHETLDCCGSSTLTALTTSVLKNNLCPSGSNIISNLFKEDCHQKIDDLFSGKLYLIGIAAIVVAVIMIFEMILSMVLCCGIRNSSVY
Chain of UniProt Q96JM3 (Q96JM3 whole entry, looked up): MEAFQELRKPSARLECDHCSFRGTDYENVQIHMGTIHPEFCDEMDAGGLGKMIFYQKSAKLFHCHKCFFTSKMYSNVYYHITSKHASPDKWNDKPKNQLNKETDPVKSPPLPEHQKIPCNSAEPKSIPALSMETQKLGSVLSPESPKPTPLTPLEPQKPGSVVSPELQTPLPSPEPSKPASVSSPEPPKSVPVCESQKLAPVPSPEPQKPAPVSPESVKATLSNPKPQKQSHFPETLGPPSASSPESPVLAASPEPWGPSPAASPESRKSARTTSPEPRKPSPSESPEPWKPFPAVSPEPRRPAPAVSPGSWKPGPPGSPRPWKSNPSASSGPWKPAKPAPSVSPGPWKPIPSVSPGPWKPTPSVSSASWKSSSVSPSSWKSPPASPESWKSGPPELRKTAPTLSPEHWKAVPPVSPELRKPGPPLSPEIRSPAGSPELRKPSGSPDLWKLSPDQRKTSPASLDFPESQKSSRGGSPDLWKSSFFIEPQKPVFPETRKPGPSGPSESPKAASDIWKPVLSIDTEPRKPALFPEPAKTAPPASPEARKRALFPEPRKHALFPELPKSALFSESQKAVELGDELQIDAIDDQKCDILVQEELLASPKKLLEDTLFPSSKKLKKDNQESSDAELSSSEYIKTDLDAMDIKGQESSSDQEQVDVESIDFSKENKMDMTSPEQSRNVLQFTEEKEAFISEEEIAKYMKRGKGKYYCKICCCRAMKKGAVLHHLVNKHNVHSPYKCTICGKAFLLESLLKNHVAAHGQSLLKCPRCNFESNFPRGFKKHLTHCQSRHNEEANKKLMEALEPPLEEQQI
Chain of UniProt Q8NHZ8 (Q8NHZ8 whole entry, looked up): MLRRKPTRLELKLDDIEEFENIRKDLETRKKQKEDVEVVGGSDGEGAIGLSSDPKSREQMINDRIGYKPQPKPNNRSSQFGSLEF
Chain of UniProt Q9Y5P4 (Q9Y5P4 whole entry, looked up): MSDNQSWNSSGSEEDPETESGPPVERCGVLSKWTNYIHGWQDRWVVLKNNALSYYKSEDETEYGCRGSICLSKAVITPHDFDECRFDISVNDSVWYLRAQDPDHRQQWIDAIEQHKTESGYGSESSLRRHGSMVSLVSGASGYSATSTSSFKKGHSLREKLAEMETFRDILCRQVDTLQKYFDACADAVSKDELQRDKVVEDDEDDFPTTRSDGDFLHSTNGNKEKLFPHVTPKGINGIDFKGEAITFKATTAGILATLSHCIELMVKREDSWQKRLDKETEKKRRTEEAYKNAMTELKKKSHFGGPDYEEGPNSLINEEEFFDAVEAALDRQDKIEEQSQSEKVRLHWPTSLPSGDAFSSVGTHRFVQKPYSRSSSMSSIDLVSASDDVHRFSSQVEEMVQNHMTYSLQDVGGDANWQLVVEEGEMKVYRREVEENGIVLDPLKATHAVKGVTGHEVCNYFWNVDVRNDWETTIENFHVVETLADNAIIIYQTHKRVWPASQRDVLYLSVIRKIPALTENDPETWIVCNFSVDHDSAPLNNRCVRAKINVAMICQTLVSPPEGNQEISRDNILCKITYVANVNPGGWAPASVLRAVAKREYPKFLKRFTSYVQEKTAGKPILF
Chain of UniProt P08174 (P08174 whole entry, looked up): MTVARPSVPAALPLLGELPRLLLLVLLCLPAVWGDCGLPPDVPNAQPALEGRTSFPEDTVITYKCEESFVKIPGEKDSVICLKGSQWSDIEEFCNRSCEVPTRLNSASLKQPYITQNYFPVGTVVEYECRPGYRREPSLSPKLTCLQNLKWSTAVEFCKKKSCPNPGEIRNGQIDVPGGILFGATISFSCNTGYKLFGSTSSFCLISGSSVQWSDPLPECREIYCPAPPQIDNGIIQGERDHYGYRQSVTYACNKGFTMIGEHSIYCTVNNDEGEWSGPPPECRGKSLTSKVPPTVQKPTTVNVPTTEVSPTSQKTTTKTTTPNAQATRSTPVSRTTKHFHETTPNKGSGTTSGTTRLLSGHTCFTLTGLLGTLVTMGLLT
Chain of UniProt Q96CF2 (Q96CF2 whole entry, looked up): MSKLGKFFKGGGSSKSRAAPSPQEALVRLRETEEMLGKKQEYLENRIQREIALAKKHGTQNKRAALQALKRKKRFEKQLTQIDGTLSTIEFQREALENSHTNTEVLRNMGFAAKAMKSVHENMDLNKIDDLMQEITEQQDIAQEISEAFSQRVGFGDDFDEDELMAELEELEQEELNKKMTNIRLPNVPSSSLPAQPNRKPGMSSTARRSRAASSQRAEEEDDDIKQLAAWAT
Chain of UniProt O95319 (O95319 whole entry, looked up): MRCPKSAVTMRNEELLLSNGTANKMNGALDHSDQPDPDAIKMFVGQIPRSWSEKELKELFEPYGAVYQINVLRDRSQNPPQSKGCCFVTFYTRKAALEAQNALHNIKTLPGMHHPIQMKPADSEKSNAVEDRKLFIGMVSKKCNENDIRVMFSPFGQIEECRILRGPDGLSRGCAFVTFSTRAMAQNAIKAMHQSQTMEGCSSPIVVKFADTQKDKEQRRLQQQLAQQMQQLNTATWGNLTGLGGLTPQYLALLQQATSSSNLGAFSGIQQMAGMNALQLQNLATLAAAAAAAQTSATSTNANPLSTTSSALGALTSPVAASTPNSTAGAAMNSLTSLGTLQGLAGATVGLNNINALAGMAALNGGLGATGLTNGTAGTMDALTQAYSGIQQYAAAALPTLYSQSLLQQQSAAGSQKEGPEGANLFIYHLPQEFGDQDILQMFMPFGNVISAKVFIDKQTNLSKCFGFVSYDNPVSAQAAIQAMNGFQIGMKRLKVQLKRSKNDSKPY
Chain of UniProt O00748 (O00748 whole entry, looked up): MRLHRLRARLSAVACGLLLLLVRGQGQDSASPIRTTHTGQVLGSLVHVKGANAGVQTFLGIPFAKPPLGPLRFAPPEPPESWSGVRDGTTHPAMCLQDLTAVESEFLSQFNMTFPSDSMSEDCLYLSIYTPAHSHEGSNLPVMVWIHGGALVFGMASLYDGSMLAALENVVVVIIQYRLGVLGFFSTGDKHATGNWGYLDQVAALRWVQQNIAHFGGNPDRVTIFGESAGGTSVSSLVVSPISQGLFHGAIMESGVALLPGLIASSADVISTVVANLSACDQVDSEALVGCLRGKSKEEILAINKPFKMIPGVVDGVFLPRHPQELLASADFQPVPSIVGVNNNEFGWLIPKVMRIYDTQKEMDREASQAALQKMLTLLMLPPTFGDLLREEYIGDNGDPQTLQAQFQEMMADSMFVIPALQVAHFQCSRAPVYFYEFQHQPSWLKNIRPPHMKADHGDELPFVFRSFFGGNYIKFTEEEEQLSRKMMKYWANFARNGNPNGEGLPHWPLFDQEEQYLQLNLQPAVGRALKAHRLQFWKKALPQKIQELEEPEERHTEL
Chain of UniProt Q99653 (Q99653 whole entry, looked up): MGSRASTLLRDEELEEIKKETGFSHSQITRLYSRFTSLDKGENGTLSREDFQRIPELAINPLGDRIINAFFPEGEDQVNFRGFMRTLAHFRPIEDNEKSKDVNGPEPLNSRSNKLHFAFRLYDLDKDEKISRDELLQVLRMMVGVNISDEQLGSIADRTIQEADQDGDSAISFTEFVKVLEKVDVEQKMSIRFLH

Compound in this test: C[C@H](Nc1ncnc2nc[nH]c12)c1cc2cccc(Cl)c2c(=O)n1-c1ccccc1 [duvelisib]
In words: log2 fold change, soluble protein after heating vs DMSO (PISA); higher = thermal stabilisation; K562 cells, 10 uM, 30 min; active = over 0.2 and 3.5 SD of the protein, either way, in both replicates (recomputed). The procedure, abridged:
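Aliquots of K562 cells (2×10^6 cells/mL) treated with 10 μM compound for 30 min were heated for 3 min over 48°C-58°C. After pooling and extraction in PBS with 0.5% NP-40 at 4°C, soluble protein from a 21,000xg, 90 min spin was quantified by TMTpro 16plex LC-MS/MS with channel sums equalised. Thermal stability is expressed against control samples, from duplicates, as a log2 fold change.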
Regarding CHP1 (UniProt Q99653), the log2 fold change was 0.044.
In the case of CES2 isoform 4 (UniProt O00748) it was 0.019.
As for CPT2 (UniProt P23786), the log2 fold change was 0.069.
In the case of CNN2 (UniProt Q99439) it was -0.017; in that of CBX5 (UniProt P45973), 0.029; in that of CNOT4 isoform 6 (UniProt O95628), 0.06.
Take CD55 isoform 7 (UniProt P08174): the log2 fold change is -0.021.
In the case of CPT1A (UniProt P50416) it was 0.022.
In the case of CD81 (UniProt P60033) it was -0.041; in that of CRK (UniProt P46108), -0.025.
In the case of CSK (UniProt P41240) it was -0.018; in that of CELF2 isoform 3 (UniProt O95319), -0.027.
As for CDK5RAP3 isoform 4 (UniProt Q96JB5), the log2 fold change was 0.005.
In the case of CSNK2A2 (UniProt P19784) it was 0.032; in that of CCZ1 (UniProt P86791), -0.053.
In the case of CBR1 (UniProt P16152) it was 0.038.
For CHAMP1 (UniProt Q96JM3) the value was -0.076; for CHMP4C (UniProt Q96CF2), 0.067; for CBS (UniProt P35520), 0.027.
Regarding COX15 (UniProt Q7KZN9), the log2 fold change is 0.035.
In the case of CDAN1 (UniProt Q8IWY9) it was 0.025; in that of CDC26 (UniProt Q8NHZ8), -0.097; in that of COPS3 (UniProt Q9UNS2), -0.003.
In the case of CALCOCO2 isoform 4 (UniProt Q13137) it was 0.042.
In the case of CASP10 isoform 4 (UniProt Q92851) it was -0.08; in that of C9orf72 (UniProt Q96LT7), 0.008; in that of CSNK2A1 (UniProt P68400), 0.01.
As for CCNB1 (UniProt P14635), the log2 fold change is 0.06.
Regarding CHCHD1 (UniProt Q96BP2), the log2 fold change was -0.061.
For the target CERT isoform 3 (UniProt Q9Y5P4), the log2 fold change was 0.067.
For CCDC9 (UniProt Q9Y3X0) the value was -0.04.
For CAMKK2 (UniProt Q96RR4) the value was 0.093; for COMT (UniProt P21964), 0.109.
For CCNK isoform 4 (UniProt O75909) the value was -0.06.
On to CDC42BPA isoform 6 (UniProt Q5VT25), for which the log2 fold change is 0.145.
For C9orf64 (UniProt Q5T6V5) the value was 0.096.
